# From PMC4336329 (PLoS ONE, 2015)
# Hit rate of the full screen: of about 310,000 compounds, about 14,000 (4.5%) showed an effect of 50% or more. Effects have a minus sign here. The sample holds strong results, similar compounds and a random draw of the others, so the mix is not that of the screen.
# Biological target: human ether-à-go-go-related gene (hERG) potassium channel (human, UniProt Q12809)
# Test: primary screen, population patch clamp on CHO cells stably expressing hERG; higher = less effect of the substance
# 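Note: peak tail current of the secondary pulse compared with the same well before compound.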
# human ether-à-go-go-related gene (hERG) potassium channel, sequence (Q12809 whole entry, looked up): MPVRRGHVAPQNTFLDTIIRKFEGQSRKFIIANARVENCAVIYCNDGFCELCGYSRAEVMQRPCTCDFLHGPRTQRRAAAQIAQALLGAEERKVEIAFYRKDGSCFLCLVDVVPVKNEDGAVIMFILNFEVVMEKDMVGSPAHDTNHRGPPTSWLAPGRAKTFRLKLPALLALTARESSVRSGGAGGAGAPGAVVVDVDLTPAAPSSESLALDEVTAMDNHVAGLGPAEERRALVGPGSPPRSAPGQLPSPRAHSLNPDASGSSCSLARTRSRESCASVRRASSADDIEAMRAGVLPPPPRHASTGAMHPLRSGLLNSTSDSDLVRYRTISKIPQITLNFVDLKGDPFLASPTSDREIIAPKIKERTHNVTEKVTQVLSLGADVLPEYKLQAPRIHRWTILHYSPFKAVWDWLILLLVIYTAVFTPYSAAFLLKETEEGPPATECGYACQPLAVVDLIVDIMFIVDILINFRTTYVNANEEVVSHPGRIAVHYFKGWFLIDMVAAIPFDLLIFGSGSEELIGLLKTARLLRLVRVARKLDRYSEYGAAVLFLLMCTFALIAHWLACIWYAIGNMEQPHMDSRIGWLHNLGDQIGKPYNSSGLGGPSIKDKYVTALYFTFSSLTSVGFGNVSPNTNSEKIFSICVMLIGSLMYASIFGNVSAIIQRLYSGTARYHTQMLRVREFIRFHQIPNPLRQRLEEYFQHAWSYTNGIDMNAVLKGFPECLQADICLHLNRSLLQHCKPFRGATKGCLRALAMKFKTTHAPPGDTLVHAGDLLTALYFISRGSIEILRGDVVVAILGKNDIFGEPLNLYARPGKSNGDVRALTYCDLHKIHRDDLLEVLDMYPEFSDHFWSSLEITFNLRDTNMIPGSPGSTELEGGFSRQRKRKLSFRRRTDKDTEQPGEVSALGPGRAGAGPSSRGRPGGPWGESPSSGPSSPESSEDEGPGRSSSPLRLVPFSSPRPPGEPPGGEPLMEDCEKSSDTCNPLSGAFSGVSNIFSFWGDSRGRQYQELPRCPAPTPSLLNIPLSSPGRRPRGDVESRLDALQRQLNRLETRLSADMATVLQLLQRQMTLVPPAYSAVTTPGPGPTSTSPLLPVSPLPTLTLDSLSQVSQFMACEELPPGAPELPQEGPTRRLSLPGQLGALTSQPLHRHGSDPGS
row,Structure (SMILES),"hERG current change (%, negative = inhibition) at 10uM"
1,Cc1ccc(C(=O)N/C(=C\c2cccnc2)C(=O)N2CCCC2)cc1,-1.72%
2,CN1CCN(c2nc(-c3ccccc3O)nc3ccccc23)CC1,9.47%
3,N#C/C(=C/c1cc[nH]c1)C(N)=S,14.2%
4,CCC(C)NC(=O)Cn1cc2c(n1)CCC(C)C2 (centres unmarked),13.8%
5,COc1ccc(NC(=S)N2CCN(Cc3ccccc3)CC2)c(OC)c1,-5.79%
6,Cn1c(CN2CCN(S(C)(=O)=O)CC2)nc2cc([N+](=O)[O-])ccc21,-0.37%
7,O=C(O)CCSc1nnc(SCC(=O)NCC(F)(F)F)s1,7.55%
8,O=C(COC(=O)c1ccc(O)cc1O)NNC(=O)c1cccs1,6.45%
9,CCOc1ccc(Cl)cc1CNCCc1ccccc1F.Cl,-59.8%
10,CC(C)Sc1nc2c(c(=O)[nH]c(=O)n2C)n1Cc1ccc(Cl)cc1,-13.3%
11,COc1cccc(-c2nn(-c3ccccc3)cc2CN(C)Cc2ccno2)c1,3.65%
12,Cc1ccc(C(=O)OCC(=O)Nc2ccccc2)cc1NC(=O)c1ccco1,-4.37%
13,CC(C)CNC(=O)c1c(N)n(Cc2ccco2)c2nc3ccccc3nc12,-14.1%
14,Cc1nnc(NC(=O)c2cc(S(=O)(=O)N3CCCCC3)ccc2Cl)s1,14.6%
15,Cc1ccc(CNC(=O)c2ccc(C#CC(C)(C)O)s2)cc1,-3.51%
16,COc1ccc(CNC(=O)C/C(C)=N/NC(=O)COc2ccc(Br)cc2)cc1,-33.3%
17,O=C(CN(C(=O)c1csnn1)c1ccc(F)cc1)NCc1ccc2c(c1)OCO2,9.12%
18,O=C(OCC(=O)N1CCCc2ccccc21)c1cccc(C(F)(F)F)c1,-6.7%
19,CN1CCN(CCCCOc2ccc(F)cc2)CC1,0.265%
20,O=c1c2ccccc2nnn1COc1ccc(Cl)cc1Br,22.2%
21,O=C(CCCCl)Nc1c2c(nn1-c1ccccc1)CSC2,-0.0485%
22,COc1ccc(SC[C@H](Cc2ccccc2)N2CC[C@@H](C)CCC2=O)cc1,-20.1%
23,O=C(Nc1cc(F)ccc1F)C1CCCN(c2ncnc3c2nc2n3CCCCC2)C1 (centres unmarked),-59.5%

row,Structure (SMILES),"hERG current change (%, negative = inhibition) at 10uM"
1,COc1ccc(C(=O)NCc2ccon2)cc1OC1CCN(C(C)C)CC1,-45.6%
2,COc1cc(OC)c(OC)cc1CN1CCCC(C(=O)c2ccccc2SC)C1 (centres unmarked),-58.5%
3,O=C(CCc1nnc2ccc(NCc3ccccc3)nn12)N1CCC2(CC1)OCCO2,14.4%
4,CCOC(=O)N1CCN(C(=O)C2CCN(c3ncnc4c3sc3cccc(F)c34)CC2)CC1,-59.9%
5,CCc1ccc(NC(=O)Nc2ccncc2)cc1,-20.9%
6,COc1cccc(CNC(=O)C2CCC(=O)N(CCc3cccc(F)c3)C2)c1 (centres unmarked),-13%
7,Cn1cnnc1Sc1ccc(C(=O)OCC(=O)NCC(F)(F)F)cc1[N+](=O)[O-],0.021%
8,CN(C)CCOC(=O)c1cn(Cc2ccccc2)c2ccccc12.Cl,-59.1%
9,CCN(c1ccccc1C)S(=O)(=O)c1cc2c3c(c1)CCC(=O)N3CCC2,-11.2%
10,CCOC(=O)N1CCN(c2c(N3CCN(C(=O)OCC)CC3)c(=O)c2=O)CC1,-29.1%
11,Cc1cc(C)cc(NC(=S)N(CCCN2CCN(C)CC2)Cc2cccs2)c1,-63.3%
12,Cc1ccc(CCN2CC(C(=O)O)CC2=O)cc1 (centres unmarked),-0.636%
13,CC(C)c1ccc(/C=N/N2CCCCC2)cc1.O=C(O)C(=O)O,-84.3%
14,CN(CC(O)COCc1ccc2c(c1)OCO2)C1CCCCC1.Cl (centres unmarked),-20.6%
15,CCOP(=O)(O)c1ccccc1OCCCCCOc1ccccc1P(=O)(O)OCC,14.5%
16,COCCCNC(=O)C1CCN(c2ccc(N3CCOCC3)nn2)CC1,10.1%
17,C=CCNC(=O)CC1C(=O)NCCN1Cc1ccc(-c2ccccc2)cc1 (centres unmarked),-7.59%
18,COc1ccc(S(=O)(=O)NCC2CCCN(Cc3ccc(OC)cc3F)C2)cc1 (centres unmarked),-42%
19,COc1cc(CO)ccc1Oc1nc2ccccc2n2cnnc12,10.7%
20,COc1ccc2cc(-c3ccccc3)c(=O)oc2c1,18%
21,CCOC(=O)Cc1csc(NS(=O)(=O)c2ccc([N+](=O)[O-])cc2)n1,7.89%
22,Cc1c(C)n(C)c2ccc(C(=O)NCCCN3CCN(c4ccc(F)cc4)CC3)cc12,-66.6%
23,Cn1nc(C(=O)Nc2cccc(C(=O)NC3CC3)c2)c2ccccc2c1=O,-35.3%

row,Structure (SMILES),"hERG current change (%, negative = inhibition) at 10uM"
1,CC(=O)c1ccc(N2CCN(S(=O)(=O)c3csc(C(N)=O)c3)CC2)cc1,-26.1%
2,Cc1ccc(CN2CCSCC2)cc1,17.4%
3,Cc1c(Cl)cnc(NC(=O)COC(=O)c2ccc([N+](=O)[O-])s2)c1Cl,6.06%
4,CCOc1ccc(NC(=O)CCN2CCN(c3ccccc3OC)CC2)cc1,-33.8%
5,CCOc1cc(CN2CCN(CCc3ccccc3)C(CCO)C2)ccc1OC (centres unmarked),-66.5%
6,CCCCn1nc(C(=O)Nc2cccc(C(=O)NC3CC3)c2)c2ccccc2c1=O,-82.6%
7,O=C(CN1CCN(Cc2ccccc2)CC1)N/N=C/c1ccccc1F,-29.3%
8,O=C(CCNC(=O)c1ccccc1Cl)Nc1nc(-c2ccccc2Cl)cs1,-7.92%
9,O=C(C[n+]1ccc(C(=O)NCc2ccccc2)cc1)c1ccc(Cl)cc1.[Br-],-71.3%
10,Cc1cccc(S(=O)(=O)Nc2ccc(-n3c(C)nc4ccccc4c3=O)cc2)c1,-55.9%
11,Nc1nc2ccc(NC(=O)c3ccco3)cc2s1,11.7%
12,CC(CCc1ccccc1)NC(=O)CCC1CCCC1 (centres unmarked),-24.5%
13,COc1cc(-c2nnc(-c3ccncc3)o2)ccc1OCc1ccccc1,4.05%
14,O=C(CN(C1CCCCC1)S(=O)(=O)c1ccc(Cl)cc1)NCCCO,-25.8%
15,Cn1cccc1/C=C1\SC(=S)N(NC(=O)c2ccccc2Cl)C1=O,1.91%
16,CC(CCc1ccc(O)cc1)NCc1ccc(Cl)cc1Cl (centres unmarked),-63.8%
17,CN(C)CCC(O)c1ccccc1 (centres unmarked),9.45%
18,Cc1cc(C)n2c(SCC(=O)NC3CCCCC3C)nnc2n1 (centres unmarked),29.5%
19,Cc1cc(Cl)ccc1OCCCC(=O)NN,13.8%
20,Cc1ccc(-n2cc(CN(C)Cc3nccn3C)c(-c3cccc(C)c3)n2)cc1,-16.1%
21,CN(CCn1ccnc1)Cc1cn(Cc2ccccc2)nc1-c1ccc2c(c1)OCO2,-23.2%
22,COc1ccccc1NS(=O)(=O)c1ccc(C(=O)NCC(c2ccccc2OC)N(C)C)cc1 (centres unmarked),-0.121%
23,CCS(=O)(=O)c1ccc2oc(Nc3ccc(OC)c(OC)c3)nc2c1,8.05%

row,Structure (SMILES),"hERG current change (%, negative = inhibition) at 10uM"
1,COc1ccc(NC(=S)N2CCC(Cc3ccccc3)CC2)cc1OC,-45.3%
2,CC1=NN(C(=O)c2ccc(Cl)cc2)C(O)(c2ccccc2)C1 (centres unmarked),22%
3,O=S1(=O)N=C(N2CCN(c3ccc(F)cc3)CC2)c2ccccc21,-8.87%
4,CCN(CC)CCn1c(=N)n(CC(O)COc2cccc(C)c2)c2ccccc21.Cl (centres unmarked),-65.2%
5,COc1ccc(C2c3ccc(O)cc3Oc3ncn4nc(-c5ccco5)nc4c32)cc1OC (centres unmarked),22.8%
6,CN(C)CCCN(C(=O)c1ccc(Br)s1)c1nc2cc3c(cc2s1)OCCO3.Cl,-33.9%
7,CCOC(=O)C1CCN(C(=O)Cn2c(=O)c3cccn3c3cccnc32)CC1,3.76%
8,Cc1ccc(-n2[nH]c(C)c(/C=N/Nc3ccc([N+](=O)[O-])cc3[N+](=O)[O-])c2=O)cc1,23.9%
9,CN1CCN(S(=O)(=O)c2cccc(C(=O)N(Cc3nnc(-c4ccc(Cl)cc4)o3)C3CC3)c2)CC1,-49.3%
10,COc1ccc(CCNC2CCc3ccccc3C2)cc1 (centres unmarked),-56%
11,O=C(CSc1ccc2nnc(-c3ccccc3)n2n1)N1CCCCC1,-59.7%
12,Brc1ccc(-c2nnc3c4ccccc4nc(N4CCOCC4)n23)cc1,-8.42%
13,CCOc1ccc(C(=O)N2CCn3c2nc2ccccc23)cc1,-5.37%
14,CCN(CC)C(=O)Cn1cc(C(=O)C(=O)N2CCN(c3ccccc3)CC2)c2ccccc21,-0.908%
15,Cc1cc(C)c2nc(N3CCC(C(=O)NCCCN4CC(C)CC(C)C4)CC3)sc2c1 (centres unmarked),-71.8%
16,O=C(Cn1ncc2c(=O)oc3ccccc3c21)NCCN1CCN(c2ccccc2F)CC1,-28.4%
17,COc1ccccc1NC(=O)CSc1nnc(-c2ccco2)n1N,-3.82%
18,Cc1ccc(Cl)cc1N1CCN(C(=S)NCc2ccco2)CC1,37.1%
19,CN1CCC(NCCC(c2ccc(F)cc2)c2ccc(Cl)cc2)CC1 (centres unmarked),-71.5%
20,CN(C)CCCN(C(=O)c1ccc([N+](=O)[O-])o1)c1nc2cc3c(cc2s1)OCO3.Cl,-71.8%
21,Cc1nc2ccccn2c1C(=O)NC1CCCCC1,1.83%
22,O=C(NCCN1C(=O)S/C(=C\c2cccnc2)C1=O)c1ccc(S(=O)(=O)N2CCCC2)cc1,-11.3%
23,COc1ccc(C(=O)COC(=O)CN2C(=O)NC(C)(C)C2=O)cc1OC,-1.87%
